An excerpt weighted towards active compounds, which were near 0.41% of everything screened.
TRPV1 ag = human TRPV1 agonism. AID 540275. activation, % at 8.33 µM. hit rate 0.19% among 320,000. TRPV1-expressing cells, Fluo-8 calcium influx, agonist mode. Q8NER1; in the data active = activation above about 80%; inconclusive = between about 30% and that limit; note: 0% is about no effect
Target sequence (Q8NER1 whole entry, looked up): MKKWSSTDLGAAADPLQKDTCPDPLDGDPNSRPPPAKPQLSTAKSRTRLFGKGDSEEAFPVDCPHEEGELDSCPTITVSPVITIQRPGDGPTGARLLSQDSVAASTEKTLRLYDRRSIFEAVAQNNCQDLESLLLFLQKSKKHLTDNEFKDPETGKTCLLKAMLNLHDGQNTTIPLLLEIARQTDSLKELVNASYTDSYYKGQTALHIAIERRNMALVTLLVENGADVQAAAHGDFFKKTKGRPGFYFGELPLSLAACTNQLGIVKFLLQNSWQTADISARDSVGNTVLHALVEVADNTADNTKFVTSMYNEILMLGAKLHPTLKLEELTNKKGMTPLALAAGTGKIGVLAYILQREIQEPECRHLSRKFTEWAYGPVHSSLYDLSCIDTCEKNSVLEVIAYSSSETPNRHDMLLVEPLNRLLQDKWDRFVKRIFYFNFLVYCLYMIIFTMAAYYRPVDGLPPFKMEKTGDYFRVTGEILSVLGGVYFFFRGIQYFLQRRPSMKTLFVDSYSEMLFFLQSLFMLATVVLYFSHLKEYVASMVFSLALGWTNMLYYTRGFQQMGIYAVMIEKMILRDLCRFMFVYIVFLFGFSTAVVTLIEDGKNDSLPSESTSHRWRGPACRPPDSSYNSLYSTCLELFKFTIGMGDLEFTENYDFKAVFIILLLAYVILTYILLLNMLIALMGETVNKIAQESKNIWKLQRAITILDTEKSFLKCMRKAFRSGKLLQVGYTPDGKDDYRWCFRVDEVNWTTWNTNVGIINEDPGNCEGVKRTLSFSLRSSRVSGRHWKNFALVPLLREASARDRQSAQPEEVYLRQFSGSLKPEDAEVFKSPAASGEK
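Fluo-8 calcium influx in TRPV1-expressing cells, kinetic read (ex 480/em 520 nm). Compound added and read 3 min for agonist activity, followed by capsaicin at EC20 final and 2 min further read for enhancement.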
LDHA inh = LDHA (human) enzyme inhibition; P00338; activity change, % (values are at about 110 or 230 µM); hit rate 0.15% among 480,000; purified LDHA, NADH/diaphorase-resazurin fluorescence; active compounds read low; in the data active = activity change below about -30%; inconclusive = mostly about -25% to -30%;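 note: plate controls were DMSO wells for no effect and wells without enzyme for full effect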
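Human LDH5 (2 nM) was incubated with 0.06 mM NADH and 0.2 mM pyruvate for 5 min at room temperature in Tris pH 7.4. Remaining NADH was coupled through diaphorase/resazurin, and resorufin fluorescence was read at 0 and 20 min.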
TRPML1 ag = human mucolipin-1 channel agonism; TRPML1-expressing cells, Ca2+ dye fluorescence, FDSS; activation, % (concentration not given with the values); hit rate 0.12% among 410,000; in the data active = activation above about 50%; inconclusive = mostly about 30% to 49%; note: 0% is about no effect
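Tetracycline-induced TRPML1-DL cells are seeded and incubated overnight before loading with a no-wash Ca2+ dye and quencher. Agonist activity is taken from the 110 s fluorescence read following compound pin-transfer on an FDSS, before EC80 54-4 challenge.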
TRPV1 potentiator = potentiators of human vanilloid receptor 1 (TRPV1). Q8NER1. TRPV1-expressing cells, Fluo-8 calcium influx, capsaicin EC20 potentiation. potentiation, % at 8.33 µM. hit rate 0.02% among 320,000; in the data active = potentiation above about 80%; inconclusive = between about 30% and that limit; note: 0% is about no effect
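Cells expressing TRPV1 were dye-loaded with Fluo-8 and read kinetically: 10 s baseline, 3 min after compound (agonist portion), then 2 min after EC20 capsaicin (allosteric enhancer portion). Calcium-bound dye fluorescence at 480/520 nm.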
TRPML1 blocker = inhibitors of human TRPML1 channel; hit rate 0.02% among 390,000; TRPML1-inducible cells, Ca2+ dye fluorescence, FDSS; active compounds read low; inhibition of EC80 agonist-evoked calcium signal; AID 624415; activity change, negative = inhibition, % (concentration not given with the values); in the data active = activity change below about -50%; inconclusive = between about -30% and that limit;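 note: stimulus is agonist 54-4 at its EC80 concentration; % is set by controls: 0 for no effect and ±100 for the full control effect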
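Calcium fluorescence in TRPML1-DL cells induced overnight with Tet: a 110 s read after compound pin addition, then a 110 s antagonist read after challenge with 54-4 at 4 uM final (EC80).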
Active calls of the source: *; u = inconclusive; x = no result shown.

SMILES | TRPV1 ag | LDHA inh | TRPML1 ag | TRPV1 potentiator | TRPML1 blocker
O=C(Nc1cccc(C(F)(F)F)c1)c1noc2c1CCCC2 | x | -1 | x | x | x
COc1ccc(CNC(=O)Nc2ccc(C)cc2C)cc1 | -2 | -2 | -2 | 2 | -6
COc1ccc2c(C)c(CC(=O)NCc3ccc4c(c3)OCO4)c(=O)oc2c1 | x | -1 | x | x | x
C1=C(c2ccc(-c3ccccc3)cc2)Nc2ncnn2C1c1ccco1 (stereo not drawn) | 12 | -1 | 69* | 24 | 2
CCOC(=O)c1[nH]c2ccc(C)cc2c1NC(=O)CN1CCCCC1 | u | -2 | 0 | 5 | 2
Cn1cccc1Cc1nnc(SCC(=O)Nc2ccc(F)cc2F)n1C | x | -1 | x | x | x
O=C1c2ccccc2CN1CCSC(=S)N1CCOCC1 | 21 | -1 | 0 | -11 | 20
CC1CCC(N2CCN(S(C)(=O)=O)CC2)CC1 (stereo not drawn) | 1 | -34* | 0 | -8 | 16
CSCc1ccc(C(=O)N2CCCC(Nc3ccc(F)cc3)C2)o1 (stereo not drawn) | 84* | -2 | -1 | 1 | 9
COc1ccc(Nc2ncnc3c2oc2ccccc23)cc1 | 93* | -3 | 0 | -15 | 10
CCCCCOc1nc2ccccc2nc1NS(=O)(=O)c1ccccc1 | x | 1 | x | x | x
CN1N=C(N)c2cn(C3OC(COP(=O)(O)O)C(O)C3O)c3ncnc1c23 (stereo not drawn) | x | -32* | 1 | x | 19
CC(=O)c1cccc(NC(=O)NC2CCCc3ccccc32)c1 (stereo not drawn) | 83* | -4 | 1 | 4 | -3
COc1ccc2nc(NC(=O)c3ccc(-n4nc(C)cc4C)cc3)sc2c1 | -4 | -8 | 68* | -5 | 9
CSc1c[n+]2c(n1C)CCC2 | -1 | -34* | 3 | -2 | -4
CC(C)(C)C(=O)[C@@H]1[C@@H](C(=O)c2ccccn2)[C@@]2(C(=O)Nc3ccccc32)[C@H]2c3ccccc3C=CN12 | x | 64 | x | x | x
CCCCn1nc(C(=O)NCc2ccccc2)c2ccccc2c1=O | x | 0 | x | x | x
CCOc1cc(CN2CCCCCC2c2ccc(Cl)cc2)ccc1OCC(N)=O (stereo not drawn) | x | 7 | x | x | x
COc1cc(CN2CCN(Cc3ccco3)CC2)cc(OC)c1 | 1 | -32* | 0 | 1 | 13
C/C=C/C=C/C(=O)NC(C)c1ccc(SC)cc1 (stereo not drawn) | x | 7 | x | x | x
Cc1ccc(C2/C(=C(\O)c3c(C)nc4ccccn34)C(=O)C(=O)N2CCN(C)C)o1 (stereo not drawn) | 2 | 10 | 0 | -5 | -56*
COc1ccc(Cl)cc1NC(=O)/C(C#N)=C/c1coc2ccc(C)cc2c1=O | x | -6 | x | x | x
COc1cc(/C=C2\C(=O)ON=C2c2ccccc2)cc(OC)c1OC | -5 | -36* | -1 | 14 | -6
Cc1c(C#N)c(NC(=O)CSc2nncn2-c2ccccc2)n(Cc2ccco2)c1C | x | 2 | x | x | x
Cc1cc(C)c2c(=O)c3c(oc2c1)C(=O)N(CCO)C3c1cccc(O)c1 (stereo not drawn) | -1 | -2 | 0 | -11 | -56*
SMILES | TRPV1 ag | LDHA inh | TRPML1 ag | TRPV1 potentiator | TRPML1 blocker
COc1ccc(CNC(=O)C(=O)Nc2ccc(C)cc2C)cc1 | x | -31* | x | x | x
COC(=O)c1cccc(NC(=O)Nc2ccc(Cl)c(Cl)c2)c1 | 3 | 4 | 0 | -35 | 27
Cn1nc(-c2ccc(OCC(=O)N3CCOCC3)cc2)c2ccccc2c1=O | x | -31* | x | x | x
CCN(CC)c1ccc2c(-c3ccc(S(=O)(=O)O)cc3S(=O)(=O)[O-])c3ccc(=[N+](CC)CC)cc-3oc2c1 | -3 | -232* | 21 | 15 | -8
CC1CN(C2CCN(S(=O)(=O)c3ccc(F)cc3)CC2)CC(C)O1 (stereo not drawn) | 0 | -21 | 0 | 2 | 9
CCN(CC)c1ccc(/C=C/c2ccnc3ccccc23)cc1 | x | 4 | 54* | x | x
COc1ccc(-c2nc3ccc(C)cc3c(=O)o2)cc1OC | -1 | -8 | 1 | -5 | 0
CCCS(=O)(=O)N1CCC(C(=O)N2CCOCC2)CC1 | 0 | -1 | -1 | 2 | 1
Cc1ccc(S(=O)(=O)N2CCN(C)CC2)cc1[N+](=O)[O-] | -5 | 6 | 0 | 4 | -8
Cc1ccc([C@H]2C[C@@H](n3cc(-c4ccc(F)cc4)nn3)[C@H](O)CN2Cc2cccs2)cc1 | x | 0 | 0 | x | 3
O=C(CCCCCCCC(=O)NNC(=O)c1cccc(Cl)c1)NNC(=O)c1cccc(Cl)c1 | x | 3 | x | x | x
COCC(C)NCC(=O)NC(C)CCc1ccccc1 (stereo not drawn) | -1 | -30* | 0 | 5 | 4
N#C/C(=C/c1c2ccccc2cc2ccccc12)c1nc2ccccc2[nH]1 | x | 9 | x | x | x
Cc1c(C(=O)NC2=NCCS2)oc2c(Cl)cccc12 | x | 21 | x | x | x
CCOCCCNC(=O)C(c1ccc(C)cc1)N(Cc1cccs1)C(=O)CCc1cc(C(C)(C)C)c(O)c(C(C)(C)C)c1 (stereo not drawn) | x | 15 | x | x | x
O=C(Nc1ccc(F)cc1)c1oc2ccccc2c1NC(=O)C1CC1 | 82* | -11 | 2 | -11 | 9
COc1cc(/C=C/c2cc(C(=O)O)c3ccccc3n2)ccc1O | x | -1 | x | x | x
COc1cccc(NC(=O)COc2ccc3c(=O)c(Oc4ccc(F)cc4)coc3c2)c1 | x | -10 | x | x | x
Cc1cc(C)c(C(=O)N2CCCC(Nc3ccc(C)c(C)c3)C2)o1 (stereo not drawn) | 97* | 4 | -1 | 5 | -8
COc1cc(N2Cc3ccccc3C2)ccc1C=O | -1 | -11 | 0 | 94* | 0
Cc1cccc(N2C(=O)c3cccc4c(N)ccc(c34)C2=O)c1 | 148* | 0 | 104* | 15 | -10
Cc1ccc(-c2nnc(Nc3ccccc3)c3ccccc23)cc1S(=O)(=O)NC(C)(C)CO | x | 24 | x | x | x
Nc1cc(=O)[nH]c(=O)n1-c1ccc(Cl)cc1 | -4 | -8 | -1 | 16 | -77*
CCN(CC)c1ccc2cc(-c3nnc(-c4cccc(Cl)c4)o3)c(=O)oc2c1 | x | -11 | 62* | x | -20
O=C(Nc1ccccc1Cl)c1sc2cccc(Cl)c2c1Cl | x | -4 | 1 | x | 1
SMILES | TRPV1 ag | LDHA inh | TRPML1 ag | TRPV1 potentiator | TRPML1 blocker
CCCCCCCCCCCCCCCC[n+]1ccc(/C=C/c2c[nH]c3ccccc23)cc1 | x | x | 16 | x | x
Cc1cc(NC(=O)CN2CCCCC2)no1 | -2 | -32* | 0 | -1 | 1
Cc1ccc(NC(=O)c2oc3ccccc3c2NC(=O)C2CC2)cc1 | u | -1 | 1 | 9 | -6
N#Cc1nc(-c2ccc(F)cc2)oc1N1CCN(c2ccccc2)CC1 | x | 4 | x | x | x
COc1cc(Cl)c(C)cc1NC(=O)c1cnc(N2CCCCC2)c2ccccc12 | x | -4 | 69* | x | -15
O=C1CC(c2ccc(C(=O)O)cc2)c2sc(C(=O)O)c(-c3ccccc3)c2N1 (stereo not drawn) | x | 4 | x | x | x
O=[N+]([O-])c1cccc(CN2CCCCCC2)c1 | -18 | -5 | 0 | -12 | 15
Cc1cccc(NC(=O)C2(c3cccc(Br)c3)CC2)n1 | x | 0 | x | x | x

Assay outcomes: PubChem BioAssay, National Center for Advancing Translational Sciences (NCATS)
